Measurements reported in PubChem BioAssay AID1570 (National Center for Advancing Translational Sciences (NCATS), 2009).
Several values for one entry are separate records, joined by “and”; a condition that tells them apart may be missing. Equal values may be shown once. Records with an inconclusive call do not appear. Entries that show only a call come without a potency. Values without a mark were called inactive. Activity calls are given as the source filed them. Calls come from the whole dose curve; as a rule, active = well fitted inhibition curve with a large enough effect; inconclusive = small, poorly fitted or top-dose-only effect, or effect the other way; inactive = flat fitted curve, though single readings scatter.

What follows are molecules tested against Thyroid hormone receptor beta (Homo sapiens) (UniProt P10828) (assay: Concentration Response Confirmation Assay for Inhibitors of the Interaction of Thyroid Hormone Receptor and Steroid Receptor Coregulator 2, Fluorescein Fluoroprobe). Conditions: TRbeta LBD / fluorescein-SRC2 peptide, fluorescence polarization, 5 h; series mostly up to 92.2 µM.
Description: NIH Molecular Libraries Probe Production Network [MLPCN] NIH Chemical Genomics Center [NCGC] MLPCN Grant: DK058080 Assay Provider: R. Kip Guy, St. Jude Children's Research Hospital NCGC Assay Overview: Thyroid receptor (TR) regulates many homeostatic processes including basal metabolism, cardiovascular function, body weight, and lipid trafficking. TR modulators are potential therapeutics for obesity and hyperlipidemias but current thyroid analogs have undesirable side effects, particularly cardiac stimulation. To identify inhibitors that specifically prevent the interaction of TR with the steroid receptor coregulator 2 (SRC2), a fluorescence polarization assay was screened (Arnold et al., 2006). This assay detects interaction of the ligand-binding domain of human TRbeta with a fluorescein labeled SRC2 peptide, corresponding to a 20 amino acid region of the nuclear receptor interaction domain. Small molecule inhibitors that block the interaction of TR and SRC2 are detected by a decrease in fluorescence polarization. This assay is a confirmation assay for AID 1469. Arnold, L. A.; Estebanez-Perpina, E.; Togashi, M.; Shelat, A.; Ocasio, C. A.; McReynolds, A. C.; Nguyen, P.; Baxter, J. D.; Fletterick, R. J.; Webb, P.; Guy, R. K. A high-throughput screening method to identify small molecule inhibitors of thyroid hormone receptor coactivator binding. Sci STKE 2006, p 13.
NCGC Assay Protocol Summary: Five uL/well 0.6 uM TRbeta and 20 nM SRC2 Fluorescein in protein buffer (20mM Tris hydrochloride, 100mM NaCl, 10% glycerol, 1mM EDTA, 0.01% NP-40, 1mM DTT, 1uM T3 and 5% DMSO) was dispensed into black solid 1536-well plates (Grenier) using a solenoid-based dispenser. Following transfer of 23 nL compound or DMSO vehicle by a pin tool, the plates were centrifuged 15 s at 1000 RPM and incubated 5 hr at ambient temperature. The plates were read by an Envision (Perkin Elmer) to detect fluorescence polarization of SRC2 Fluorescein (480 nm excitation and 535 nm emission). Data were normalized to unbound (all components except TRbeta) and bound SRC2 Fluorescein controls. In this assay, we provide % activity data for each concentration as well as potencies for the active compounds. Keywords: NIH Roadmap, MLPCN, MLI, MLSMR, qHTS, NCGC, qHTS, thyroid hormone receptor, steroid receptor coactivator, fluorescence polarization

Chain of Thyroid hormone receptor beta (Homo sapiens) (P10828 whole entry, looked up, the tested form may be a part): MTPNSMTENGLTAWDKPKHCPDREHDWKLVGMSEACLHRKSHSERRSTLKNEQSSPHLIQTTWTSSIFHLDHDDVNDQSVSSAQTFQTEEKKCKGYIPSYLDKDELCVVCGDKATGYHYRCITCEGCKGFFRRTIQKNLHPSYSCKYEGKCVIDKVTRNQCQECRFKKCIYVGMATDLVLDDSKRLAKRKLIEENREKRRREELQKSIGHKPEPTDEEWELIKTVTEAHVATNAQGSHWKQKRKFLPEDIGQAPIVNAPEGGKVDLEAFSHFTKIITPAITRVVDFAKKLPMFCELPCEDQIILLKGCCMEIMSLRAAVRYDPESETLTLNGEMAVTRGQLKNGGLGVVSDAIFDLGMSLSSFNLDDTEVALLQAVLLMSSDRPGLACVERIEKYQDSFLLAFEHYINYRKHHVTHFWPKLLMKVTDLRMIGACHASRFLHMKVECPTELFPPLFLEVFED

SMILES	Potency	activity, negative = inhibition
Cn1cc[nH]c1=S	inactive	
CCCCOc1ccc(C(=O)CCN2CCCCC2)cc1	2.51 µM (active)	
N/C(Cc1cccc2ccccc12)=N\OC(=O)c1cccs1		-6.32% [at 5.76 µM]
Cc1cc(N=Cc2c(O)ccc3ccccc23)no1		1.5% [at 0.0112 µM]
Nc1cc(-c2ccncc2)c[nH]c1=O	inactive	
CCc1ccc2c(c1)c1nc(C)sc1n2CC	inactive	
Cn1c(=O)[nH]c2nnc(-c3ccc(Cl)c(Cl)c3)nc2c1=O	inactive	
CC1(C)C(N(O)C(=O)Nc2ccc(Cl)cc2)N(c2ccc(Cl)cc2)C(=O)N1CC(=O)NN (stereo not given)		-8.24% [at 11.6 µM]
COc1ccc(-c2nc(CS(=O)CC(=O)NCc3ccccn3)c(C)o2)cc1 (stereo not given)	35.5 µM (active)	
C=CC(=O)OCCOc1ccccc1	50.1 µM (active)	
Nc1cccnc1Sc1cc(Cl)c(Cl)cc1Cl	inactive	
Cn1c(CCN2CCCCC2)nc2cc(NS(=O)(=O)c3ccc(Cl)cc3)ccc21		-6.74% [at 0.0112 µM]
Cc1cc(C)cc(OCC(=O)NCCc2nc3ccccc3[nH]2)c1	inactive	
C/C(=C\C(=O)c1ccccc1)Nc1ccc(O)cc1		-2.06% [at 11.6 µM]
CN1CCc2ccc3c4c2[C@]1(C)Cc1cccc(c1-4)OCO3	44.7 µM (active)	
CN(C(=S)Nc1cccnc1)c1ccc(O)cc1	inactive	
O=C(O)/C=C/C(=O)Nc1ccc(OC(F)(F)F)cc1Br	50.1 µM (active)	
CCOc1cc(N2CCOCC2)c(OCC)cc1NC(C)C(=O)N1CCN(CC)CC1 (stereo not given)	inactive	
O=c1[nH]c(Nc2ccccc2)cc2ccccc12	25.1 µM (active)	
CCOc1cc(C(c2c(C)[nH][nH]c2=O)c2c(C)[nH][nH]c2=O)ccc1OC(=O)c1cccc([N+](=O)[O-])c1	15.8 µM (active)	

SMILES	Potency	activity, negative = inhibition
Cc1ccc2c(CC(=O)Nc3c(C(=O)c4ccc(F)cc4)oc4ccccc34)coc2c1C	inactive	
Cc1ccccc1Nc1cc2ccccc2c(=O)[nH]1	10 µM (active) and 28.2 µM (active)	
CS(=O)(=O)c1ccc(C(=O)OCC(=O)NC(=O)C2CCCCC2)cc1[N+](=O)[O-]	5.01 µM (active)	
Cc1cccc(S(=O)(=O)c2cn(Cc3ccccc3)c3cc(N4CCC(C)CC4)c(F)cc3c2=O)c1	inactive	
CCCCCCN=CC1=C(O)CC(C)(C)CC1=O		4.31% [at 0.0112 µM]
CC1(C)CC(=O)C(N=Nc2cccc(S(=O)(=O)N3CCOCC3)c2)=C(O)C1	inactive	
COc1ccccc1Nc1cc2ccccc2c(=O)[nH]1	35.5 µM (active)	
Cc1cc2c(NC(=O)Nc3ccccc3)cccc2nn1		-4.49% [at 0.0112 µM]
CCCCOc1ccc(C(=O)CCN2CCOCC2)cc1	3.55 µM (active)	
CCOc1ccc(C2=Cc3cc(OC)c(OC)cc3C(=C(Cl)Cl)O2)cc1	inactive	
CN(CCO)c1nc(N)c2c(N)nc3c(c2c1C#N)CC(=O)N3C1CCCC1		-0.749% [at 11.6 µM]
CC1=NN(Cc2ccccc2)C(=O)C1	inactive	
O=c1cc(C23CC4CC(CC(C4)C2)C3)[nH][nH]1	inactive	
CCCc1cc(=O)[nH]c(=S)[nH]1	inactive	
Cc1cc2ccccc2n1CCNC(=O)C(C)Oc1ccccc1 (stereo not given)	inactive	
CCOC(=O)c1cnc2nc(NCc3ccc(OC)c(OC)c3)[nH]n2c1=O	inactive	
Cc1nc2c3cc(F)ccc3n(Cc3ccccc3F)c2s1	inactive	
CCN(C(=O)C1CCCN(c2ncnc3onc(-c4ccc(F)cc4)c23)C1)c1ccccc1 (stereo not given)	inactive	
CCN(CC)S(=O)(=O)c1cccc(N=NC2=C(O)CCCC2=O)c1		-3.56% [at 0.0112 µM]
O=C(Nc1nc2ccc(Cl)cc2s1)c1ccc(N2CCCCC2)c([N+](=O)[O-])c1	inactive	
